Reference: the OligoGym collection

These sequences were tested against ANG (assay: pooled miR-30 sensor sort-seq; sequence = guide strand). Details: shRNA.

Question: With TAGGTTTTCTCTGTGAGGGTTT as the sequence, how does the sensor-assay potency score (higher = more potent) read?
Answer: 0.619

Question: For TTGATGTCTTTGCAGGGTGAGG, which sensor-assay potency score (higher = more potent) is on record?
Answer: -1.52

Question: Which sensor-assay potency score (higher = more potent) does the source give for TTTGGCATCATAGTGCTGGGTC here?
Answer: 0.651

Question: With TGTGTACCTGGAGTTATCCTGA as the sequence, how does the sensor-assay potency score (higher = more potent) read?
Answer: 0.329

Question: With TAGCTTGCAAGTGGTGACCTGG as the sequence, how does the sensor-assay potency score (higher = more potent) read?
Answer: -0.539

Question: For TTGCCATGAATAAATGTGTTGA, which sensor-assay potency score (higher = more potent) is on record?
Answer: -0.499

Question: TGCTTTCACAGTATCTGTCATC was tested. Which sensor-assay potency score (higher = more potent) did it give?
Answer: -1.22

Question: How did the sensor-assay potency score (higher = more potent) turn out when TTGATGCTGCGCTTGTTGCCAT was run?
Answer: -0.23

Question: For TTAGGTTTTCTCTGTGAGGGTT, which sensor-assay potency score (higher = more potent) is on record?
Answer: 0.674

Question: Which sensor-assay potency score (higher = more potent) does the source give for TTATCCTGAGCCAGGGTCGGTG here?
Answer: -1.46

Question: With TGGTTTGGCATCATAGTGCTGG as the sequence, how does the sensor-assay potency score (higher = more potent) read?
Answer: -0.375

Each sequence was assayed against ANK1 in the same assay as above. Details: shRNA.

Question: How did the sensor-assay potency score (higher = more potent) turn out when TCATCTGTCATGCAGTAGCAGC was run?
Answer: -1.12

Question: With TTGACTTTGGCTTTGTTCTGGA as the sequence, how does the sensor-assay potency score (higher = more potent) read?
Answer: 0.642

Question: Which sensor-assay potency score (higher = more potent) does the source give for TGGACAAGTCTATCTGTCGAAC here?
Answer: -1.67

Question: For TTGGTGACGGCATTCTCCGGGA, which sensor-assay potency score (higher = more potent) is on record?
Answer: -0.46

Question: Which sensor-assay potency score (higher = more potent) does the source give for TAGCTTCGGCACAAAATCCAGC here?
Answer: -0.878

Question: With TTGGTCTTGGTTTCTATCTGGG as the sequence, how does the sensor-assay potency score (higher = more potent) read?
Answer: -0.274

Question: For TCACTGACTAACACGAAACTGG, which sensor-assay potency score (higher = more potent) is on record?
Answer: -0.214

Question: TTCTCTTCATCAACATCCCTGG was tested. Which sensor-assay potency score (higher = more potent) did it give?
Answer: -0.331

Question: How did the sensor-assay potency score (higher = more potent) turn out when TTGTGCAGCATCTTGCAGGTAT was run?
Answer: 0.193

Question: TTCTAGAATGATTTCTTTGTGC was tested. Which sensor-assay potency score (higher = more potent) did it give?
Answer: 0.132

Question: Which sensor-assay potency score (higher = more potent) does the source give for TTGATGTTTCCATAGTGACTGG here?
Answer: -0.739

Question: Which sensor-assay potency score (higher = more potent) does the source give for TGCACCTGTCGCGTCATCCTGC here?
Answer: -1.06

Question: TTGCAGGTATGAGACAATCGAG was tested. Which sensor-assay potency score (higher = more potent) did it give?
Answer: -1

Question: How did the sensor-assay potency score (higher = more potent) turn out when TTCATCTTCCGAGACATCCAGG was run?
Answer: -0.548

Question: For TGTGGTGTGAAATTGACGCTGG, which sensor-assay potency score (higher = more potent) is on record?
Answer: 0.797

Question: For TAGAATGATTTCTTTGTGCAGA, which sensor-assay potency score (higher = more potent) is on record?
Answer: -0.0456

Question: For TCTCTTCTGACCTCTGACCTTC, which sensor-assay potency score (higher = more potent) is on record?
Answer: -0.43

Question: TCGTATTGCAACAGGAGCCGGA was tested. Which sensor-assay potency score (higher = more potent) did it give?
Answer: -0.769

Question: How did the sensor-assay potency score (higher = more potent) turn out when TTAGTGACAAGCTCATCCGGGA was run?
Answer: -0.401
